In PubChem BioAssay (NCI):
The panel holds about 79,000 compounds, 15% with a hit somewhere; the sample as a whole holds those more often. Unmarked numbers belong to inactive results. The source made the active and inactive calls. Rule as the data show it: active = growth inhibition above about 70%; inactive = the rest.

Experiments:
[1] = NCI Yeast Anticancer Drug Screen. Data for the rad50 strain (AID 155);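 also: 0% = growth of vehicle-only cultures of the same strain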; conditions: S. cerevisiae rad50 strain growth inhibition, stronger effect = higher value
Summary of the method: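 DNA repair mutant yeast, compound exposure, growth read-out; inhibition is taken relative to vehicle.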

[2] = NCI Yeast Anticancer Drug Screen. Data for the mec2-1 strain (AID 157); conditions: S. cerevisiae mec2-1 strain, stronger effect = higher value
Summary of the method: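 Test agents were screened against the mec2-1 yeast strain, with defined DNA repair or cell cycle alteration. Growth was scored as inhibition against vehicle-only controls.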

[3] = NCI Yeast Anticancer Drug Screen. Data for the sgs1 mgt1 strain (AID 161);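 also: 0% = growth of cultures given vehicle only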; conditions: S. cerevisiae sgs1 mgt1 strain, stronger effect = higher value
Summary of the method: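 Mutant yeast exposed to compound; growth scored against vehicle-only wells.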

[4] = NCI Yeast Anticancer Drug Screen. Data for the cln2 rad14 strain (AID 165);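 also: 0% = growth equal to vehicle treated cultures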; conditions: S. cerevisiae cln2 rad14 strain, stronger effect = higher value
Summary of the method: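 Growth of compound-exposed yeast (cln2 rad14 genotype) measured and expressed as inhibition relative to vehicle.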

[5] = NCI Yeast Anticancer Drug Screen. Data for the bub3 strain (AID 167); conditions: S. cerevisiae bub3 mutant strain, stronger effect = higher value
Summary of the method: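 In this screen, a yeast mutant lacking normal mitotic checkpoint function is challenged with compound. Relative growth versus vehicle gives the inhibition value.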

[6] = NCI Yeast Anticancer Drug Screen. Data for the mlh1 rad18 strain (AID 175); conditions: S. cerevisiae mlh1 rad18 strain growth inhibition, stronger effect = higher value
Summary of the method: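 In this whole-cell yeast screen, a strain with altered DNA damage repair is challenged with compound, and its growth is measured against matched vehicle-treated controls.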

[7] = at 5.0 µM (retest, dose inferred, filed as 0.5)
[8] = at 50.0 µM (retest, dose inferred, filed as 5.0)

Compound | growth inhibition [1, 7] | growth inhibition [1, 8] | growth inhibition ([1]; at 50.0 µM) | growth inhibition [2, 7] | growth inhibition [2, 8] | growth inhibition ([2]; at 50.0 µM) | growth inhibition [3, 7] | growth inhibition [3, 8] | growth inhibition ([3]; at 50.0 µM) | growth inhibition [4, 7] | growth inhibition [4, 8] | growth inhibition ([4]; at 50.0 µM) | growth inhibition [5, 7] | growth inhibition [5, 8] | growth inhibition ([5]; at 50.0 µM) | growth inhibition [6, 7] | growth inhibition [6, 8] | growth inhibition ([6]; at 50.0 µM)
O=C1OC(CCCl)(c2ccccc2)CC1CN1CCOCC1 (stereo not given) | 10% | 81% (active) | 70% (active) | -10% | 90% (active) | 57.9% | -2% | 75% (active) | 59% | 15% | 56% | 41.8% | 30% | 94% (active) | 71.5% (active) | -7% | 91% (active) | 73.6% (active)
COC(=O)CCC(NC(=S)N/N=C/c1ccccn1)C(=O)OC (stereo not given) | -2% | 29% | 72.1% (active) | -54% | 47% | 49.1% | -25% | 41% | 57.4% | -11% | 33% | 60.8% | -6% | 59% | 71.8% (active) | -30% | 48% | 61.8%
CCCCNC(=S)NC1C2CC3CC(C2)CC1C3 (stereo not given) | -8% | 78% (active) | 97.4% (active) | -4% | 64% | 98.5% (active) | -4% | 90% (active) | 97.9% (active) | 0% | 39% | 92.2% (active) | -8% | 24% | 90.4% (active) | -13% | 93% (active) | 97.2% (active)
CC(C)OC(=O)c1ccc(NCc2cc(O)ccc2O)cc1Cl | 61% | 99% (active) | 89.8% (active) | 41% | 99% (active) | 90.3% (active) | 55% | 99% (active) | 91.6% (active) | 63% | 100% (active) | 89.5% (active) | 53% | 100% (active) | 88.9% (active) | 49% | 98% (active) | 88% (active)
Nc1nc2nc(I)[nH]c2c(=O)[nH]1 | -4% | -4% | 4.8% | -13% | -16% | -2.5% | 10% | 9% | -5.25% | -8% | -4% | 30.3% | -7% | 3% | 31.6% | -9% | -2% | 10.9%
CCCCN(CCCC)Cc1cc(Nc2c3ccc(Cl)cc3nc3ccc(OC)cc23)ccc1O | 4% | 91% (active) | 79.2% (active) | 10% | 56% | 86.7% (active) | -19% | 95% (active) | 75.4% (active) | -4% | 23% | 89.5% (active) | -3% | 36% | 58.4% | 7% | 79% (active) | 98.1% (active)
O=C(Nc1ccccc1F)C(Br)C(Br)c1ccccc1 (stereo not given) | 6% | 97% (active) | 98.6% (active) | 8% | 90% (active) | 99% (active) | 23% | 97% (active) | 99.4% (active) | 6% | 36% | 99.1% (active) | -1% | 95% (active) | 99% (active) | 29% | 95% (active) | 98.9% (active)
O=C(/C=C\c1ccccc1)N1c2ccccc2CC1c1c[nH]c2ccccc12 (stereo not given) | -10% | 11% | 6.35% | -1% | 17% | -1.7% | 4% | 19% | 10.3% | -1% | 1% | 36.9% | 20% | 41% | -2.1% | 7% | 11% | 12.2%
O=[N+]([O-])c1cccc2nc3ccccc3c(NCCO)c12 | 78% (active) | 94% (active) | 86.8% (active) | 84% (active) | 98% (active) | 92% (active) | 82% (active) | 95% (active) | 91.5% (active) | 89% (active) | 96% (active) | 92% (active) | 28% | 94% (active) | 87.2% (active) | 89% (active) | 96% (active) | 86.6% (active)
CCOC(=O)CCC(NC(=O)c1ccc(NC(OC)c2nc3cc(C(F)(F)F)ccc3nc2-c2ccccc2)cc1)C(=O)OCC (stereo not given) | 88% (active) | 88% (active) | 92.8% (active) | 78% (active) | 78% (active) | 93.2% (active) | 90% (active) | 90% (active) | 93.8% (active) | 80% (active) | 80% (active) | 92.7% (active) | 84% (active) | 84% (active) | 91.8% (active) | 92% (active) | 92% (active) | 91.9% (active)
